Data taken from PubChem BioAssay (NCI).
About 79,000 compounds went through this panel and 15% of them were active in at least one assay; those are over-represented in the sample as a whole. Unmarked numbers belong to inactive results. Active and inactive are the calls of the source. Rule as the data show it: active = growth inhibition above about 70%; inactive = the rest.

Key:
[1] = NCI Yeast Anticancer Drug Screen. Data for the rad50 strain (AID 155);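 also: 0% = growth of vehicle-only cultures of the same strain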; details: S. cerevisiae rad50 strain growth inhibition; at 50.0 µM; hits give high values
In short: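 Growth of the mutant yeast was measured after compound exposure and referenced to vehicle-treated cultures.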

[2] = NCI Yeast Anticancer Drug Screen. Data for the mec2-1 strain (AID 157); details: S. cerevisiae mec2-1 strain, at 50.0 µM, hits give high values
In short: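 Strain: mec2-1 (DNA repair/cell cycle alteration). Compound exposure, then growth measured; inhibition expressed relative to vehicle.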

[3] = NCI Yeast Anticancer Drug Screen. Data for the sgs1 mgt1 strain (AID 161);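 also: 0% = growth of cultures given vehicle only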; details: S. cerevisiae sgs1 mgt1 strain, at 50.0 µM, hits give high values
In short: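 Inhibition of yeast growth, normalised to vehicle-treated controls, is reported for a strain bearing genetic alterations in DNA damage repair.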

[4] = NCI Yeast Anticancer Drug Screen. Data for the cln2 rad14 strain (AID 165);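 also: 0% = growth equal to vehicle treated cultures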; details: S. cerevisiae cln2 rad14 strain, at 50.0 µM, hits give high values
In short: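 Compounds are applied to the cln2 rad14 yeast strain, and growth is then compared with that of vehicle-treated cultures to give inhibition.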

[5] = NCI Yeast Anticancer Drug Screen. Data for the bub3 strain (AID 167); details: S. cerevisiae bub3 mutant strain, at 50.0 µM, hits give high values
In short: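 Whole-cell yeast assay. The mutant strain was incubated with compounds, and growth inhibition was determined by comparison with vehicle-treated cells.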

[6] = NCI Yeast Anticancer Drug Screen. Data for the mlh1 rad18 strain (AID 175); details: S. cerevisiae mlh1 rad18 strain growth inhibition; at 50.0 µM; hits give high values
In short: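 Read-out is yeast growth inhibition, calculated against vehicle-only controls. The compound was applied to a strain engineered with DNA damage repair alterations.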

Structure (SMILES) | growth inhibition [1] | growth inhibition [2] | growth inhibition [3] | growth inhibition [4] | growth inhibition [5] | growth inhibition [6]
CCCN=C(NNC(N)=O)C(C)=O | 24.9% | 7.9% | -4.35% | 5.55% | 15.7% | -1.45%
CNC(=O)n1cncn1 | -10.6% | 3.35% | -9.75% | 0.1% | -2.2% | -12.7%
Cc1nc(N)[nH]c(=O)c1CCO | -1.3% | -23% | -36.6% | 3.3% | -15.1% | -3.8%
O=[N+]([O-])c1ccc(C2NC(c3ccccc3)c3c(ccc4ccccc34)O2)cc1 (stereo unspecified) | 41% | 2.75% | 23.8% | -1.35% | -0.25% | 4.3%
Cc1ccc2c(c1)CN(C)CO2 | -15% | 6.45% | 5.6% | -51.4% | -18.1% | -24.1%
Cc1nc(-c2cccnc2)sc1C(=O)/C=C/c1ccc(Cl)cc1Cl | 12.8% | -2.05% | 3.85% | 8.55% | 3.7% | 8.95%
Cc1ccccc1NCc1ccccc1[N+](=O)[O-] | 23.9% | 11.1% | 14.8% | -28.6% | -14.6% | 18.9%
CC(=O)OC12c3ccccc3-c3ccccc3C1C1C(=O)N(C)C(=O)C12Cl (stereo unspecified) | -13.4% | -22.2% | -12.2% | 10.4% | 36.5% | 13.2%
Cc1nn(C)c2ncnc(N)c12 | 10.8% | 0.55% | 17% | -7.8% | -8.85% | 7.7%
O=CC(O)C(O)C(O)C(O)COC1OC(CO)C(O)C(O)C1O (stereo unspecified) | 22.6% | -11.7% | 21.2% | 8% | 23% | 11.1%
CCOC(=O)CNC(=O)C(Cc1cnc[nH]1)NC(=O)CNC(=O)OCc1ccccc1 (stereo unspecified) | 1.15% | -2.15% | 9.75% | -23.9% | 1.1% | 9.2%
CCCCCCCCCCCCCCCC[Si](Cl)(Cl)Cl | -0.6% | -10.7% | -5.85% | -22.6% | 2.95% | 10.1%
O=C1CC2C(=O)N(Cc3ccccc3)C1C=C2S(=O)(=O)c1ccccc1 (stereo unspecified) | -15.7% | 21.6% | 36.8% | 4.25% | -1.3% | 4.9%
CC(=O)N1C(=O)NC(=O)C1(C)C | -7% | -29.9% | 6.65% | -18.5% | 1.5% | -7.15%
Oc1ccccc1/C=N\c1nccs1 | 10.7% | 19.2% | 18.6% | 12.4% | 23.8% | 13.2%
CCOC(=O)c1nc(-c2ccccc2)c(-c2ccccc2)c(-c2ccccc2)c1C | -24.6% | -2.55% | 10.2% | -36.9% | -0.6% | -4.85%
CCC(C)C=O (stereo unspecified) | 3.9% | -6.3% | -9.2% | 2.2% | 10.4% | -8.3%
CCOC(OCC)N(C)C | -14.9% | -5.25% | -3.05% | -4.8% | -5.5% | -26.8%
NC(=O)c1c[nH]c(=O)cc1O | -5.35% | -13.6% | 50.2% | 18.8% | 7.3% | 0%
CCOC(=O)c1ccc(NC(=O)Nc2cc(Cl)c(OC)cc2OC)cc1 | 75% (active) | 90.7% (active) | 94% (active) | 91.8% (active) | 76.1% (active) | 85.8% (active)
CC(C)[O-].CC(C)[O-].O=c1cccccc1[O-].O=c1cccccc1[O-].[Ti+4] | -13.2% | 0.9% | 14.2% | 10.8% | -1.5% | 22.4%

Structure (SMILES) | growth inhibition [1] | growth inhibition [2] | growth inhibition [3] | growth inhibition [4] | growth inhibition [5] | growth inhibition [6]
N#Cc1nc(/C=C/c2cccnc2)oc1N | -1.9% | 6.7% | -8.1% | -3.65% | -6.55% | -56.6%
CCC(c1cccc(OC)c1)C(C(=O)O)c1ccc(OC)cc1 (stereo unspecified) | 5% | 17.5% | 12.6% | 7.15% | 7.35% | 27.2%
COc1cccc(N=Nc2c(-c3ccccc3)nn(C(=S)S)c2C)c1 | -2.6% | 0.6% | 17.6% | -192% | 19.3% | 20.6%
CC(=O)OCCOCNC(=S)N/N=C/c1ccc([N+](=O)[O-])s1 | 35.4% | -5.2% | 23.9% | 32.5% | 2.7% | 12.6%
CCCCCc1c2nc(c(CCCCC)c3ccc([nH]3)c(CCCCC)c3ccc([nH]3)c(CCCCC)c3nc1C=C3)C=C2 | 0.1% | -11.8% | -10.3% | 23.1% | -10.5% | -15.6%
Nc1ccc2c(c1)Cc1cccc(N)c1-2 | 31.8% | 11.2% | 0.7% | 11% | 7.2% | 1.9%
N#Cc1ccccc1-c1ccccc1/C=C/C(=O)O | -20.4% | -5.9% | -9.5% | 11.8% | -8% | 12.4%
O=C(O)C(Cc1c[nH]c2ccccc12)Nc1ccc([N+](=O)[O-])cc1[N+](=O)[O-] (stereo unspecified) | -27.7% | -3.95% | 13.8% | -10.7% | 3.6% | 7.55%
O=C(Cn1nnc(N2CCCCC2)n1)N/N=C/c1ccccc1O | -29.7% | -42% | -9% | -10.8% | -9.05% | -29.3%
COc1cc(-c2c3c(cc4c2OCO4)CC(O)C(C(=O)O)C3)cc(OC)c1OC (stereo unspecified) | 40.9% | -2.6% | 0.4% | 15.1% | 1.75% | 5.6%
O=C(Cn1c(-c2ccccc2)cc2ccccc21)N1CCOCC1 | -0.45% | -32.9% | -39% | -18.1% | 1.65% | -28.1%
CC(=O)C1C(=O)C(=O)N(CCN2C(=O)C(=O)C(C(C)=O)C2=O)C1=O (stereo unspecified) | -12.4% | -0.8% | 0.95% | -26.2% | -5.9% | 0.75%
Cc1ccc2c(c1)C(OC(=O)Nc1ccccc1)CCC2 (stereo unspecified) | 18.1% | 2% | 3.5% | 6.05% | 38% | 5.1%
O=C(NP(=O)(O)NC(Cc1ccccc1)C(=O)O)OCc1ccccc1 (stereo unspecified) | -7.45% | -6.65% | 4.1% | -18.9% | 1.8% | -12.2%
N#Cc1c(-c2ccccc2)cc(-c2cccs2)c(C#N)c1N | 4.35% | 4% | 7.85% | -35.3% | 12.8% | 21.1%
COc1cc(C(=O)Nc2c3ccccc3nc3ccccc23)cc(OC)c1OC | -19.9% | -4.55% | 7.8% | -23.6% | -3.3% | -14.6%
Cc1nc(N)[nH]c(=O)c1Cc1ccc(Cl)cc1Cl | -1.65% | -1.15% | -5.7% | -44.4% | -12.6% | 8.55%
COC(=O)C1C2C=CC(CC2)C1C(=O)OC (stereo unspecified) | 1.9% | 5.65% | -0.3% | -22.1% | -10.8% | 7.95%
S=C1Cc2c([nH]c3ccccc23)-c2ccccc2N1 | -11.1% | 26.6% | -8.85% | -3.9% | 23.2% | 2.45%
Nc1ccc(C(=O)OCCN2CCN(CCOC(=O)c3ccc(N)cc3)CC2)cc1 | 28.9% | 13.4% | 12.6% | 16.2% | 1.6% | 28.4%
